Measurements reported in PubChem BioAssay (EPA / NIEHS).
Results filed as inconclusive are left out. More than one record can exist for a structure, and the calls need not agree. Calls of active or inactive are those of the source. How the source made its calls, unless noted: active means hit-call score of the fitted dose curve at least 0.9, where 1 is the maximum; inconclusive means response in the unintended direction; inactive means score below 0.9.

Tests used:
[1] = target: Agonist Androgen Response Element (ARE), AR (gene 367) (UniProt P10275); experiment: OT_AR_ARELUC_AG_1440: Odyssey Thera (OT) 24-hour CHO-K1 Luciferase Assay for Agonist Androgen Response Element (ARE) (AID 2283379)
Procedure, shortened: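 CHO-K1 cells carrying an ARE-driven luciferase reporter were exposed to compounds for 24 h. Luminescence was then read after adding a D-luciferin/ATP mix, and activity was scored as a gain in signal over DMSO vehicle.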

[2] = target: Estrogen receptor (Homo sapiens) (UniProt P03372); experiment: OT_ERa_GFPERaERE_0480: Odyssey Thera (OT) 8-hour HeLa Transcription Induction Assay for Estrogen Receptor (AID 2283381; active means hit-call score of the fitted dose curve at least 0.9, where 1 is the maximum; inactive means score below 0.9)
Procedure, shortened: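 Fluorescent reporter signal, imaged by microscopy and scored with image-analysis algorithms, was taken 8 h after chemical dosing of HeLa cells; activity was fitted upward relative to DMSO.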

[3] = target: Estrogen receptor (Homo sapiens) (UniProt P03372); experiment: OT_ERa_GFPERaERE_0120: Odyssey Thera (OT) 2-hour HeLa Transcription Induction Assay for Estrogen Receptor (AID 2283382)
Procedure, shortened: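 HeLa, 384-well, 2 h chemical exposure; GFP reporter induction (ERE), fluorescence microscopy; high content image analysis; positive fitting direction vs DMSO.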

[4] = target: mouse Estrogen Receptor alpha (Era), Esr1 (gene 13982) (UniProt P19785); experiment: NVS_NR_mERa: NovaScreen (NVS) Nuclear Receptor Binding Assay for mouse Estrogen Receptor alpha (Era) (AID 2283378);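 further: hit means loss of bound radioligand signal relative to DMSO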
Procedure, shortened: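 Extracted mouse Era incubated with tritiated or iodinated radioligand plus test chemical, 18 h. Bound fraction separated on filters, counted by scintillation. DMSO = negative control/baseline; duplicate single-point at 25 uM, then concentration-response follow-up.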

[5] = target: Estrogen receptor beta (Homo sapiens) (UniProt Q92731); experiment: OT_ER_ERbERb_1440: Odyssey Thera (OT) 24-hour HEK293T Protein-Complementation Assay for Estrogen Receptor-beta/-beta Homodimer (AID 2283380);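 further: scored as signal increase over DMSO baseline for both agonists and antagonists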
Procedure, shortened: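 HEK293T cells stably expressing ER beta LBD (aa 310-547) homodimer fragment-complementation reporter, dosed 24 h. Cells formaldehyde-fixed, Draq5-stained; gain in nuclear (agonist) or nuclear plus cytoplasmic (antagonist) fluorescence versus DMSO read by laser scanning cytometry.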

Agonist Androgen Response Element (ARE), AR (gene 367), sequence (P10275 whole entry, looked up): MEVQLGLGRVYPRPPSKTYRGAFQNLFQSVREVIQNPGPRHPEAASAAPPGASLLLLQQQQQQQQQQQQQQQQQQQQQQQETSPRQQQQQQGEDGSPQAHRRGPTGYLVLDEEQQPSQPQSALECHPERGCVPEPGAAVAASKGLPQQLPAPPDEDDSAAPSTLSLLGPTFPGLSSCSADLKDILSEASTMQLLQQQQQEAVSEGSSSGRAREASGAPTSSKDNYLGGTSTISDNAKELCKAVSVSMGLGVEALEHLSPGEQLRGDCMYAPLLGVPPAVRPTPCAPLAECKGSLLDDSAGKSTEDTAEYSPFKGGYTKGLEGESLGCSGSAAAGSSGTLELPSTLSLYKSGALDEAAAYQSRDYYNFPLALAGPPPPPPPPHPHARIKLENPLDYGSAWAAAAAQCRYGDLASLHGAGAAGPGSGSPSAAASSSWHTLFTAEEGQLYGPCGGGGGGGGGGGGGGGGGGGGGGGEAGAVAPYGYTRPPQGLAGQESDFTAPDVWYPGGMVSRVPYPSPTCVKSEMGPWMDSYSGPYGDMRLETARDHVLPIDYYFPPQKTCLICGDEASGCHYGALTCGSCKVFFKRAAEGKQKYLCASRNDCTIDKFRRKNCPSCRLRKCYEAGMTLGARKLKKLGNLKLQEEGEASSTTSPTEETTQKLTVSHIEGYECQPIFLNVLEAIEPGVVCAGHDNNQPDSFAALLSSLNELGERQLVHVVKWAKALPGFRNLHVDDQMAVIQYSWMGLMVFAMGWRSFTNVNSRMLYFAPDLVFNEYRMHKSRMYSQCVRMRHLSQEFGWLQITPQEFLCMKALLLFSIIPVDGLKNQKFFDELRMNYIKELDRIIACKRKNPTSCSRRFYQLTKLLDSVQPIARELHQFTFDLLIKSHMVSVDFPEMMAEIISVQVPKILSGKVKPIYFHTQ
mouse Estrogen Receptor alpha (Era), Esr1 (gene 13982), sequence (P19785 whole entry, looked up): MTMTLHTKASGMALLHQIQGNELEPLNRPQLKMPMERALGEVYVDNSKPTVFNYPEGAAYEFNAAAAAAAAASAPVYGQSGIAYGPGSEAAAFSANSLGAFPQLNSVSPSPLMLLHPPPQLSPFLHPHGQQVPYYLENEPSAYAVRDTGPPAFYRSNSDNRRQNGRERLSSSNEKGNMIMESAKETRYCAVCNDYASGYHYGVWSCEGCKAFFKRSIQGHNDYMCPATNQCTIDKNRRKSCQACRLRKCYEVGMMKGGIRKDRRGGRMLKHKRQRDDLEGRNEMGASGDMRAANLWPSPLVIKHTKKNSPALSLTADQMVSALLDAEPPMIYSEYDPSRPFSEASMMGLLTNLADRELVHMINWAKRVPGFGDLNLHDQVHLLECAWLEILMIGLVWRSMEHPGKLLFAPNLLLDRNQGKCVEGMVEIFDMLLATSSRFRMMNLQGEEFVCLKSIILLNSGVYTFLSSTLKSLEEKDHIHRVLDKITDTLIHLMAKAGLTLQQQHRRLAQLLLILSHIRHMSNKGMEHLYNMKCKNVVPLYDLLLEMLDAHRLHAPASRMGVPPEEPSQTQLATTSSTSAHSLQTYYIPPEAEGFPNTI
Estrogen receptor (Homo sapiens), sequence (P03372 whole entry, looked up): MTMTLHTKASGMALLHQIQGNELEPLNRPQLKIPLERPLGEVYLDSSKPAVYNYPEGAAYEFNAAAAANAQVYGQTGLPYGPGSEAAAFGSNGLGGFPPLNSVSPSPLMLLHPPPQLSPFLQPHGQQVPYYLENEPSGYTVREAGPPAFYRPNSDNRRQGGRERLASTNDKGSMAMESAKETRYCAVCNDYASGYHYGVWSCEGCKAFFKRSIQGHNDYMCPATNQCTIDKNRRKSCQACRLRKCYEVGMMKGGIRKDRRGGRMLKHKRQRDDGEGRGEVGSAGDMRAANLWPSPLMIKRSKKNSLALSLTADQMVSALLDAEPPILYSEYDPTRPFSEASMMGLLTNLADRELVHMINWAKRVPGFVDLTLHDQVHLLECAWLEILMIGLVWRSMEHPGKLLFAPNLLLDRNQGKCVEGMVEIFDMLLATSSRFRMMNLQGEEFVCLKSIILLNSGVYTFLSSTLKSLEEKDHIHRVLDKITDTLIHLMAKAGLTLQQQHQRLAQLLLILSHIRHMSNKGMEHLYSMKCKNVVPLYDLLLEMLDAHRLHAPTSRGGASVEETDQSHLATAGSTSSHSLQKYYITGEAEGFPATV
Estrogen receptor beta (Homo sapiens), sequence (Q92731 whole entry, looked up, the tested form may be a part): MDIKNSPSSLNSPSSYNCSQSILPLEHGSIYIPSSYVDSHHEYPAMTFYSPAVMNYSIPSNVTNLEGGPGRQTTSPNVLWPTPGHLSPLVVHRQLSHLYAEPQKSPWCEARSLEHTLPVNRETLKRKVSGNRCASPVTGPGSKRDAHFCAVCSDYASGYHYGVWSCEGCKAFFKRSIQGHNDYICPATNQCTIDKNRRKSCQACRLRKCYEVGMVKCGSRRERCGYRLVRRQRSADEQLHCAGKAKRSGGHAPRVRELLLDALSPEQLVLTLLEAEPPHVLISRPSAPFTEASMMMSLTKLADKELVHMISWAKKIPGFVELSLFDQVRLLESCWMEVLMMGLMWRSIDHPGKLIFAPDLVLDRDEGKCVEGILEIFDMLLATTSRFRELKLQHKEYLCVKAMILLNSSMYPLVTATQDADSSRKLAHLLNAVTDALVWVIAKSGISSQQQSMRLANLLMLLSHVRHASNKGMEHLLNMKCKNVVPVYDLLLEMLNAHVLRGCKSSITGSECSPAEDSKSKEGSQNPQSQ

SMILES: CCCC1COC(Cn2cncn2)(c2ccc(Cl)cc2Cl)O1 (configuration not stated)
- outcome [1]: inactive
- outcome [2]: inactive
- outcome [3]: inactive

SMILES: C=CC1(C)OC(=O)N(c2cc(Cl)cc(Cl)c2)C1=O (configuration not stated)
- AC50 [4]: 10.1 µM (active)
- outcome [4]: inactive
- outcome [5]: inactive
- outcome [2]: inactive
- AC50 [3]: 50 µM (active)
- outcome [3]: inactive

SMILES: CC(C)C1(C)N=C(c2nc3ccccc3cc2C(=O)O)NC1=O (configuration not stated)
- outcome [5]: inactive
- outcome [2]: inactive
- outcome [3]: inactive

SMILES: COP(N)(=O)SC (configuration not stated)
- outcome [5]: inactive
- outcome [2]: inactive
- outcome [3]: inactive

SMILES: CCON=C(CC)C1=C(O)CC(c2c(C)cc(C)cc2C)CC1=O (configuration not stated)
- outcome [1]: inactive
- outcome [2]: inactive
- outcome [3]: inactive

SMILES: CNC(=S)S
- outcome [5]: inactive
- outcome [2]: inactive
- outcome [3]: inactive

SMILES: COC(=O)C=C(C)OP(=O)(OC)OC
- outcome [5]: inactive
- outcome [2]: inactive
- outcome [3]: inactive

SMILES: CCCN(CCC)c1c([N+](=O)[O-])cc(S(N)(=O)=O)cc1[N+](=O)[O-]
- outcome [5]: inactive
- outcome [2]: inactive
- outcome [3]: inactive

SMILES: Cc1ccc(-c2c(Cl)nc(C#N)n2S(=O)(=O)N(C)C)cc1
- outcome [1]: inactive
- outcome [5]: inactive
- outcome [2]: inactive
- outcome [3]: inactive

SMILES: COC(=O)N(OC)c1ccccc1COc1ccn(-c2ccc(Cl)cc2)n1
- outcome [5]: inactive
- outcome [2]: inactive
- outcome [3]: inactive

SMILES: CCOP(=S)(OCC)SCn1c(=O)oc2cc(Cl)ccc21
- outcome [5]: inactive
- outcome [2]: inactive
- outcome [3]: inactive

SMILES: CN(C)C(=S)SSC(=S)N(C)C
- outcome [1]: inactive
- outcome [5]: inactive
- AC50 [2]: 83.4 µM (active)
- AC50 [3]: 90.7 µM (active)

SMILES: O=C(O)COc1nc(Cl)c(Cl)cc1Cl
- outcome [2]: inactive
- outcome [3]: inactive

SMILES: CC(C)(C)c1ccc(CSc2cnn(C(C)(C)C)c(=O)c2Cl)cc1
- outcome [5]: inactive
- outcome [2]: inactive
- outcome [3]: inactive

SMILES: COC(=O)c1ccccc1C(=O)OC
- outcome [4]: inactive
- outcome [5]: inactive
- outcome [2]: inactive
- outcome [3]: inactive

SMILES: CC(C)Oc1cc(-n2nc(C(C)(C)C)oc2=O)c(Cl)cc1Cl
- outcome [1]: inactive
- outcome [5]: inactive
- outcome [2]: inactive
- outcome [3]: inactive

SMILES: N#Cc1cc(Br)c(O)c(Br)c1
- outcome [2]: inactive
- outcome [3]: inactive

SMILES: CCNc1nc(Cl)nc(NCC)n1
- outcome [5]: inactive
- outcome [2]: inactive
- outcome [3]: inactive

SMILES: O=C(O)c1nc(Cl)ccc1Cl
- outcome [2]: inactive
- outcome [3]: inactive

SMILES: CCOC(=O)CC(SP(=S)(OC)OC)C(=O)OCC (configuration not stated)
- outcome [1]: inactive
- outcome [2]: inactive
- outcome [3]: inactive

SMILES: CNC(=O)ON=CC(C)(C)SC
- outcome [2]: inactive
- outcome [3]: inactive

SMILES: CC(Oc1ccc(Cl)cc1Cl)C(=O)O (configuration not stated)
- outcome [2]: inactive
- outcome [3]: inactive

SMILES: CS/C(C)=N/OC(=O)N(C)SN(C)C(=O)O/N=C(\C)SC
- outcome [1]: inactive
- outcome [5]: inactive
- AC50 [2]: 93.3 µM (active)
- outcome [3]: inactive

SMILES: COc1cnc(OC)n2nc(NS(=O)(=O)c3c(OCC(F)F)cccc3C(F)(F)F)nc12
- outcome [5]: inactive
- outcome [2]: inactive
- outcome [3]: inactive

SMILES: N#Cc1nn(-c2c(Cl)cc(C(F)(F)F)cc2Cl)c(N)c1S(=O)C(F)(F)F (configuration not stated)
- outcome [1]: inactive
- outcome [5]: inactive
- outcome [2]: inactive
- outcome [3]: inactive

SMILES: COP(=S)(OC)Oc1nc(Cl)c(Cl)cc1Cl
- outcome [5]: inactive
- outcome [2]: inactive
- outcome [3]: inactive
